Our source for the AC50 and activity, negative = inhibition values is PubChem BioAssay AID1851 (National Center for Advancing Translational Sciences (NCATS), 2009).

The structures appear in SMILES notation. Where “and” joins values, the source holds several entries; their conditions need not be identical. Identical values can stand only once. Hit rate of the full screen: of about 16,000 compounds, about 5,800 (36%) were called active. About 23% were inconclusive and are not listed. The list shows a part of the results. Unmarked numbers belong to inactive results. The call rests on the fitted dose curve; in most records, active means well fitted curve in the direction sought with a large enough effect; inconclusive means small, poorly fitted or top-dose-only effect, or effect the other way; inactive means no such curve, though single readings can be large or run the other way.
On the % scale 0 is the no-effect control and ±100 the full control effect.

In this test the target is Cytochrome P450 2C19 (Homo sapiens) (UniProt P33261). The test can be described thus: Cytochrome panel assay with activity outcomes. The settings on record: recombinant CYP, pro-luciferin dealkylation, luminescence, p450-cyp2c19; series mostly up to 57.1 µM.
Cytochrome P450 2C19 (Homo sapiens), sequence (P33261 whole entry, looked up): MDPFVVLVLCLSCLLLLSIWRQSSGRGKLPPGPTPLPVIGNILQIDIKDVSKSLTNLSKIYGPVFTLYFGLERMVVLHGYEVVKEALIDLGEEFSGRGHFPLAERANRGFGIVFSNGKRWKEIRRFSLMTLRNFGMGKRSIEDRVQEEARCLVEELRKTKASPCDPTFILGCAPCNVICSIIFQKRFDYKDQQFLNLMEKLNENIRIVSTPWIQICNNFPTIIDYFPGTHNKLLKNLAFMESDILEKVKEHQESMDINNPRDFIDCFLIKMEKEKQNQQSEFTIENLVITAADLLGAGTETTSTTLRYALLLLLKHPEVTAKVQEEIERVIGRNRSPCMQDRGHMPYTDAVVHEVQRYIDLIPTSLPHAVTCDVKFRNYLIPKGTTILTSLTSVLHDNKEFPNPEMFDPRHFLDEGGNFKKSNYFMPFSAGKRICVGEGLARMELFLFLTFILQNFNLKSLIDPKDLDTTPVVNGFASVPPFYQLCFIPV
In general, AC50 refers to the midpoint of the concentration-response curve, whichever way the signal moves. Regarding `COc1ccc2cc(C)c3nnc(SCC(=O)Nc4nc(-c5ccccc5)cs4)n3c2c1`, the AC50 is 5.01 µM (active).

For the compound `COC(=O)N1CCC2(CC1)CN(C(=O)Nc1cccc(C#N)c1)C2`, the AC50 result is “inactive”.

For the compound `COc1ccc(OC)c2[nH]c(=O)c(CCNC(=O)c3ccc(S(=O)(=O)N(C)C)cc3)cc12`, the AC50 entry is “inactive”.

For `C#CCOCCCC(=O)O`, the activity, negative = inhibition is 22.8% [at 11.4 µM].

With `CCCOc1ccc(-c2nc(N)n[nH]2)cc1`, the AC50 entry is “inactive”.

Consider `O=C(CSc1nnc(-c2ccncc2)n1Cc1ccccc1)Nc1nccs1`, for which the AC50 was 1.78 µM (active).

For the compound `NC(N)=NC(=O)c1nc(Cl)c(N2CCCCCC2)nc1N`, the AC50 is 5.01 µM (active).

Regarding `N#CCCn1c(=O)c(CCc2ccccc2)nc2cnc(Oc3cccc(Cl)c3)nc21`, the AC50 is 6.31 µM (active).

For `CCN1CCCC1CNC(=O)CCNC(=O)c1cc(OC)c(OC)c(OC)c1` (configuration not stated), the AC50 result was “inactive”.

Take `C1COC(NC(C2CC2)C2CC2)=N1`: the AC50 entry was “inactive”.

On to `Cc1ccc(S(=O)(=O)c2nc(S(=O)(=O)c3ccc(C)cc3)c(NCc3ccco3)s2)cc1`, for which the AC50 is 8.91 µM (active).

Take `COc1ccc(/C=N/NC(=O)CCCOc2ccc(Cl)cc2Cl)cc1[N+](=O)[O-]`: the AC50 is 1 µM (active).

Regarding `COc1ccccc1CNc1ncnc2ccc(-c3cccc(C#N)c3)cc12`, the AC50 is 5.01 µM (active).

As for `Cc1ccccc1S(=O)(=O)Oc1ccccc1C(=O)Oc1ccccc1`, the AC50 was 1.78 µM (active).

With `CN(C)S(=O)(=O)Oc1cccc(C(=O)Nc2ccccc2Cl)c1`, the AC50 is 2.82 µM (active).

On to `O=C(c1ccc(S(=O)(=O)N2CCCCCC2)cc1)N1CCC(CN2C(=O)c3cccc4cccc(c34)C2=O)CC1`, for which the AC50 entry was “inactive”.

For `COc1ccc(C(=O)c2cnc3ccccc3c2-c2ccccc2)cc1`, the AC50 was 5.01 µM (active).

For the compound `COC(=O)C1=C(C)NC(C)=C(C(=O)OCCSc2ccccc2)[C@@H]1C`, the AC50 was 0.2 µM (active).

Turning to `C[C@@]12CC3CC(N)(C1)C[C@@](C)(C3)C2`, the AC50 entry was “inactive”.

Regarding `Nc1ccc(S(=O)(=O)Nc2ncccn2)cc1`, the AC50 result is “inactive”.

`Cc1ccc(CCN2CC(C(=O)NCCCN(C)Cc3ccccc3)CC2=O)cc1` (configuration not stated): the AC50 result was “inactive”.

With `NC(=O)NC(=O)[C@H]1CCCC[C@@H]1C(=O)O`, the activity, negative = inhibition is 12.1% [at 11.4 µM].

Regarding `Cc1ccc(S(=O)(=O)Nc2nc3ccccc3nc2N2CCc3ccccc3C2)cc1`, the AC50 is 5.01 µM (active).

Consider `Nn1nnc2ccccc21`, for which the AC50 entry was “inactive”.

Regarding `O=C(Nc1nc2ccccc2n1Cc1ccccc1)c1ccc(COc2ccccc2[N+](=O)[O-])o1`, the AC50 is 1.26 µM (active).

`Nc1ccc(S(=O)(=O)Nc2nccs2)cc1`: the AC50 entry is “inactive”.

As for `Cc1ccccc1C(=O)N/N=C/c1ccncc1`, the AC50 is 39.8 µM (active).

On to `O=S(=O)(c1ccccc1)N1CCC2(CCCN(c3ccccn3)C2)CC1`, for which the AC50 is 0.158 µM (active).

As to `CCOC(=O)CC(NC(=O)c1ccco1)c1ccc(OC)cc1` (configuration not stated), the AC50 is 14.1 µM (active).

On to `CCN(CC)S(=O)(=O)c1cc(C(=O)Nc2ccncc2)ccc1Cl`, for which the AC50 is 0.01 µM (active).

As for `O=[N+]([O-])c1ccc(N2CCN(CCOc3nonc3-c3ccccc3)CC2)c(Cl)c1`, the AC50 was 4.47 µM (active).

In the case of `COc1cccc(NC(=S)N(CCc2nc3cc(C)c(C)cc3[nH]2)Cc2cccnc2)c1`, the AC50 is 3.98 µM (active).

Take `Nc1nc2c(nc(Br)n2[C@@H]2O[C@H]3COP(=O)(O)O[C@H]3[C@@H]2O)c(=O)[nH]1`: the AC50 entry is “inactive”.

On to `COc1ccc2nccc(C(=O)O)c2c1`, for which the AC50 entry was “inactive”.

With `CCC/C=C(\CCC)C(NC(=O)c1cccs1)c1ccc(C(=O)OC)cc1` (configuration not stated), the AC50 was 0.794 µM (active).

`CCOC(=O)/C(C#N)=C1/C=CN(C)C=N1`: the AC50 result is “inactive”.

For `CCOC(=O)/C(C#N)=C1/SC(CC)C(=O)N1c1ccc(Br)cc1` (configuration not stated), the AC50 was 1.58 µM (active).

Take `Cn1c(=O)c2[nH]c(SCc3ccccn3)nc2n(C)c1=S`: the activity, negative = inhibition is 29.1% [at 11.4 µM].

In the case of `CC(C)OCCCn1c(=S)[nH]c2ncccc2c1=O`, the AC50 was 14.1 µM (active).

Regarding `COCCNC(=O)COC(=O)/C=C/c1cnc2ccccc2n1`, the AC50 was 22.4 µM (active).

Take `CC(C)(C)CC(C)(C)c1cc(O)c(O)c(CN2CCCCC2)c1`: the activity, negative = inhibition is -5.03% [at 11.4 µM].

For `O=C1C=C(Nc2ccc(Cl)cc2)CC(c2ccc(Cl)cc2)C1` (configuration not stated), the AC50 was 1.58 µM (active).

As to `O=C1O[C@H](CN2CCOCC2)CN1/N=C\c1ccc([N+](=O)[O-])o1`, the AC50 entry was “inactive”.

As for `Cn1c(/C=C/c2ccc([N+](=O)[O-])o2)nc2ccccc2c1=O`, the AC50 is 14.1 µM (active).

Consider `COC(=O)c1ccccc1NS(=O)(=O)c1ccc2c3c(cccc13)C(=O)N2`, for which the AC50 was 0.794 µM (active).

Turning to `O=C1c2ccccc2C(=O)C1c1ccccc1`, the AC50 entry is “inactive”.

As for `COc1ccccc1-c1nc(N2CCN(C)CC2)c2ccccc2n1`, the AC50 result is “inactive”.

Turning to `Cc1ccc(S(=O)(=O)N[C@H](CO)C(=O)O)cc1`, the activity, negative = inhibition is -10.2% [at 11.4 µM].

Regarding `CN(Cc1ccco1)c1ccnc(-c2ccccc2C(F)(F)F)n1`, the AC50 is 7.94 µM (active).

For `CCc1cc2c(nc1CC)CCN(CC/C(C)=N/OC[C@@H](O)COCc1ccco1)C2`, the activity, negative = inhibition was -17.2% [at 11.4 µM].

Take `Cc1ccccc1NC(=O)/C(=C/c1ccccc1)c1ccccc1`: the AC50 is 10 µM (active).

`O=C1C2=C(Nc3cc([N+](=O)[O-])ccc3N2)O[C@@H]1c1ccc([C@H]2OC3=C(Nc4ccc([N+](=O)[O-])cc4N3)C2=O)cc1`: the activity, negative = inhibition was -18.1% [at 11.4 µM].

For `O=C(c1cccc(F)c1)N1CCC2(CC1)CN(c1ccc(-c3ccccc3)cc1)C2`, the AC50 entry was “inactive”.

For the compound `COC(=O)c1nn(-c2ccc(OC)cc2)c(=O)cc1Oc1cccc(Cl)c1`, the AC50 was 14.1 µM (active).

`CCC(=O)O[C@@]1(C(=O)SCF)[C@@H](C)C[C@H]2[C@@H]3C[C@@H](F)C4=CC(=O)C=C[C@@]4(C)[C@]3(F)[C@@H](O)C[C@]21C`: the activity, negative = inhibition is -19.8% [at 25.6 µM].

For the compound `c1ccc(Nc2nc(-c3cccnc3)nc3ccccc23)cc1`, the AC50 result was “inactive”.

On to `BrC(c1cccc2ccccc12)c1cccc2ccccc12`, for which the AC50 is 1.26 µM (active).

Regarding `CO[C@H]1COC(=O)C/C=C\[C@H](C)COC(=O)[C@@H](OCc2ccccc2)/C=C\[C@@H]1C`, the activity, negative = inhibition was -37% [at 11.4 µM].

For the compound `CNC(C)c1cc(OC)ccc1OC` (configuration not stated), the AC50 result was “inactive”.

Take `CO/N=C\[C@@H](OC)[C@H](C)/C=C\CC(=O)OC`: the activity, negative = inhibition is -12.9% [at 11.4 µM].

In the case of `Cc1cc2ccc(OC(=O)c3ccc(N=C(N)N)cc3)cc2oc1=O`, the activity, negative = inhibition is 13.8% [at 11.4 µM].

With `COc1ccccc1CNCCCCCCNCCCCCCCCNCCCCCCNCc1ccccc1OC`, the AC50 entry is “inactive”.

Consider `O=C(CCNS(=O)(=O)c1cccs1)N1CCCCCC1`, for which the AC50 is 3.16 µM (active).

As to `CC1(C)Oc2ccc(NC(=O)c3ccco3)cc2O1`, the AC50 is 14.1 µM (active).

`CN1C(=O)/C(=N\OC(=O)c2cccc3ccccc23)c2ccccc21`: the AC50 was 8.91 µM (active).

`Cc1ccc(CNC(=O)CCc2c(C)nc3ncnn3c2C)cc1`: the AC50 entry is “inactive”.

With `C=CCn1c(SCC(=O)N2CC(=O)Nc3ccccc32)nc2scc(-c3ccccc3)c2c1=O`, the AC50 is 7.94 µM (active).

Consider `CC(C)OC(=O)CN1CCN(C2c3ccccc3-c3ccccc32)CC1`, for which the AC50 was 7.08 µM (active).

`CC(=O)OC1CCC(OC(C)=O)c2c1n([O-])c(C)c(C)[n+]2=O` (configuration not stated): the AC50 entry is “inactive”.

Take `CCSc1nnc2n(N)c(=O)c3ccccc3n12`: the AC50 result is “inactive”.

For the compound `CCCCS(=O)(=O)NC1=NCN(Cc2ccco2)CN1`, the AC50 result was “inactive”.

Regarding `COc1ccc(-c2nnn(CC(=O)NCCc3c[nH]c4ccccc34)n2)cc1OC`, the AC50 is 8.91 µM (active).

Consider `CCC(CC)C(=O)Nc1cccc(/C(C)=N/NC(=O)c2c(Br)cnn2C)c1`, for which the AC50 entry was “inactive”.

Turning to `Br/C(=N\Nc1nn[nH]n1)c1ccncc1`, the activity, negative = inhibition was 22.2% [at 11.4 µM].

As for `Nc1ccccc1C#Cc1ccccc1`, the AC50 was 10 µM (active) and 5.01 µM (active).

Turning to `Cc1cc(C=C(C#N)C#N)c(C)n1-c1ccccc1`, the AC50 is 1 µM (active).

`COc1ncc2nc(CCc3ccccc3)c(=O)n(CCc3ccccc3)c2n1`: the AC50 is 7.94 µM (active).

As for `COC(=O)[C@@]1(Cc2ccc(F)cc2)[C@H]2c3cc(C(=O)N4CCCC4)n(CCc4c[nH]c5ccc(OC)cc45)c3C[C@H]2CN1C(=O)c1ccccc1`, the AC50 was 7.94 µM (active).

As for `Cc1cccc(-n2cccc2)c1C#N`, the AC50 was 17.8 µM (active).

As to `N#Cc1nc(COc2ccccc2Cl)oc1NCc1ccco1`, the AC50 is 2.24 µM (active).

Take `CC(C)(C)[C@@]1(O)CCN2C[C@@H]3c4ccccc4CCc4cccc(c43)[C@@H]2C1`: the AC50 result was “inactive”.

As to `Cc1ccc(S(=O)(=O)N[C@H]2COC(=O)[C@@H](C)COC(=O)[C@H](C)NC(=O)C/C=C\[C@H]2C)cc1`, the activity, negative = inhibition is 9.82% [at 11.4 µM].

In the case of `COc1ccc(-n2nnnc2/C=C\Nc2ccccc2C(=O)c2ccccc2)cc1`, the concentration at half-maximal activity (AC50) was 0.316 µM (active).

With `COc1ccc(COC(=O)N/N=C2/C[C@@H](O)[C@@H](O)[C@@H]3[C@@H]4C(=O)N(C(C)(C)C)C(=O)[C@H]4CC[C@@H]23)cc1`, the activity, negative = inhibition was 1.08% [at 11.4 µM].

Turning to `O=c1[nH]c2[nH]c(=S)[nH]c(=S)c2[nH]1`, the concentration at half-maximal activity (AC50) was 0.631 µM (active).

For the compound `COCC(=O)N1CCN(c2ccc([N+](=O)[O-])cc2)CC1`, the AC50 result was “inactive”.

On to `O=C(O)c1cccnc1`, for which the AC50 result is “inactive”.

Turning to `O=C(c1ccccc1)c1ccc(OCC(O)CN2CCN(Cc3ccccc3)CC2)cc1` (configuration not stated), the AC50 was 4.47 µM (active).

Regarding `Cc1[nH]c2c(C)ccc(C)c2c1CC(=O)O`, the AC50 is 0.316 µM (active).

With `O=C(C(NS(=O)(=O)c1cccs1)c1ccccc1)N1CCN(c2ccccc2)CC1` (configuration not stated), the AC50 was 1.41 µM (active).

`Cc1c(NC(C)C)c(=O)n(-c2ccccc2)n1C`: the AC50 entry was “inactive”.

On to `CC(=O)c1c(C)nc(-c2ccccc2)n1O`, for which the AC50 result is “inactive”.
